From PubChem BioAssay AID1220 (Sanford-Burnham Center for Chemical Genomics, 2008)
Screen size: about 190,000 compounds; about 1,300 (0.68%) were called active. No stated cut-off is given here; in the data, active means inhibition above about 50%; inactive means the rest. This excerpt belongs to a sample that is enriched for actives.

These compounds were tested against Mannose-6-phosphate isomerase (Homo sapiens) (UniProt P34949) (assay: human PMI inhibitors, high substrate, primary screen, biochemical, fluorescence intensity, high mannose 6-phosphate (AID 1220)). Details: recombinant PMI enzyme, coupled fluorescence intensity; at 20 µM; hits give high values.
Chain of Mannose-6-phosphate isomerase (Homo sapiens) (P34949 whole entry, looked up): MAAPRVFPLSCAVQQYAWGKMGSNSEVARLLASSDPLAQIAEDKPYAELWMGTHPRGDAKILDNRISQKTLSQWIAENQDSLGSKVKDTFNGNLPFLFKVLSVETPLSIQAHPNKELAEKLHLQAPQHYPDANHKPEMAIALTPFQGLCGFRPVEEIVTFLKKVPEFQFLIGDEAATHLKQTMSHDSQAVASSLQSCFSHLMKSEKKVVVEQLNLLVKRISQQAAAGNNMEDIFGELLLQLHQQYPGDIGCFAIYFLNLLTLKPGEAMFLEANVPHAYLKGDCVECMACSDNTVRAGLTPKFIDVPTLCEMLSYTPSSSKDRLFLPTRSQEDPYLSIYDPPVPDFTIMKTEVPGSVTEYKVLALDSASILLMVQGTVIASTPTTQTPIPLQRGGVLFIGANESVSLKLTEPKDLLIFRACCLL

| SMILES | inhibition |
| --- | --- |
| N#CC1=C(N)OC2=C(C(=O)CC(c3ccccc3)C2)C1c1ccoc1 (stereo unspecified) | -1.4% (inactive) |
| CCc1ccccc1OCCCCCNCCO | 1.5% (inactive) |
| CCCn1c(=O)c2c(nc(Br)n2CCC)n(C)c1=O | -0.3% (inactive) |
| O=C(c1ccc(C(F)(F)F)cc1)N1CCC(=O)N(C(COCc2ccccc2)Cc2ccccc2)CC1 (stereo unspecified) | -5.1% (inactive) |
| CCOC(=O)C1=C(O)C(=O)N(c2ccc(S(N)(=O)=O)cc2)C1c1ccc(OC)cc1 (stereo unspecified) | 4.3% (inactive) |
| CCCC(=O)NC(c1ccco1)c1cc([N+](=O)[O-])c2cccnc2c1O (stereo unspecified) | 7.9% (inactive) |
| CS(=O)(=O)N1CCC(Oc2ccccc2C(=O)NC(C2CC2)C2CC2)CC1 | 2.8% (inactive) |
| COc1cc(CN2CCN(Cc3ccc(C)cc3)CC2)c([N+](=O)[O-])cc1OC | 61.5% (active) |
| CC1(C)CC(=O)/C(=C(\O)c2ccccc2)C(=NCCc2ccccc2)C1 | -2.6% (inactive) |
| CCC(=O)NCCNc1nc2cc(C)cc(C)c2cc1C#N | 12.8% (inactive) |
| CC1(C)CC(=O)C=C(Nc2ccccc2O)C1 | 7.6% (inactive) |
| c1cc(Nc2cccc3nccnc23)c2nccnc2c1 | 54.4% (active) |
| COC(=O)C1Sc2[nH]c(=O)sc2C2c3ccccc3OC(=O)C12 (stereo unspecified) | 29.7% (inactive) |
| CN(C)/C=N/C1=C(C#N)C(c2cccs2)c2ccc3ccccc3c2O1 (stereo unspecified) | 55.2% (active) |
| CC1(N2CCOCC2)C(=O)c2ccccc2C1=O | -17.3% (inactive) |
| Cc1nn2c(c1-c1ccc(Cl)cc1)N=C(c1ccco1)CC2c1ccccc1 (stereo unspecified) | 0.1% (inactive) |
| COc1ccc(S(=O)(=O)c2ccc(OC)cc2)cc1 | 6.7% (inactive) |
| O=C(O)CC1SC(=O)N(Cc2ccccc2)C1=O (stereo unspecified) | 8.1% (inactive) |
| Cc1cc(C)c(NC(=O)CS)c(Cl)c1 | -11.6% (inactive) |
| O=C(Cc1csc(N2CCOCC2)n1)N/N=C/c1cccc(O)c1 | 6.6% (inactive) |
| COC(=O)C1=C(C)N(CCc2ccc(OC)c(OC)c2)C(=O)C1 | -10.6% (inactive) |
| Oc1cccc2cc3cccc(O)c3c(O)c12 | -119% (inactive) |
| Cc1cc(C)c2c(N)c3cccc(C)c3nc2n1 | 5.4% (inactive) |
| CCn1c2ccccc2c2nc3ccccc3nc21 | 8.1% (inactive) |
| c1coc(C2=Nc3cccc4cccc(c34)N2)c1 | 63.6% (active) |
| CCOC(=O)C1CCN(C(=S)Nc2cccc(C)c2C)CC1 | 52.8% (active) |
